Measured values from PubChem BioAssay (NCI).
About 79,000 compounds went through this panel and 15% of them were active in at least one assay; those are over-represented in the sample as a whole. Calls of active or inactive are those of the source. Rule as the data show it: active = growth inhibition above about 70%; inactive = the rest.

Tests used:
[1] = NCI Yeast Anticancer Drug Screen. Data for the rad52 strain (AID 147);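 also: 0% = growth of vehicle-treated control cultures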; details: S. cerevisiae rad52 mutant growth inhibition, stronger effect = higher value
Method in brief: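 DNA repair-defective yeast; compound exposure; growth scored against vehicle controls.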

[2] = NCI Yeast Anticancer Drug Screen. Data for the wt1 strain (AID 149);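 also: 0% = growth of vehicle-treated wt1 cultures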; details: S. cerevisiae wt1 strain (SPY 50644) growth inhibition, stronger effect = higher value
Method in brief: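 Growth inhibition read against vehicle controls after compound exposure of the wt1 yeast strain.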

[3] = NCI Yeast Anticancer Drug Screen. Data for the rad50EPP+ strain (AID 151);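 also: 0% = growth of vehicle-treated control cultures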; details: S. cerevisiae rad50 mutant strain, stronger effect = higher value
Method in brief: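 rad50EPP+ yeast treated with test compounds. Readout: growth vs vehicle control.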

[4] = NCI Yeast Anticancer Drug Screen. Data for the mgt1 strain (AID 153); details: S. cerevisiae mgt1 mutant growth inhibition, stronger effect = higher value
Method in brief: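 Growth inhibition relative to vehicle controls was scored for the mgt1 yeast strain after compound exposure.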

[5] = NCI Yeast Anticancer Drug Screen. Data for the rad50 strain (AID 155);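 also: 0% = growth of vehicle-only cultures of the same strain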; details: S. cerevisiae rad50 strain growth inhibition, stronger effect = higher value
Method in brief: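 Readout: growth inhibition relative to vehicle-treated cultures. Compound exposure was carried out in a genetically defined yeast strain deficient in DNA damage repair.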

[6] = NCI Yeast Anticancer Drug Screen. Data for the mec2-1 strain (AID 157); details: S. cerevisiae mec2-1 strain, stronger effect = higher value
Method in brief: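 Growth inhibition is read against vehicle-treated controls after compound exposure of the mec2-1 yeast strain, which is defective in DNA damage repair or cell cycle control.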

[7] = NCI Yeast Anticancer Drug Screen. Data for the rad14 strain (AID 159);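 also: 0% = growth of vehicle-treated control cultures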; details: S. cerevisiae rad14 strain growth inhibition, stronger effect = higher value
Method in brief: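 Growth inhibition vs vehicle controls; genetically altered yeast strain (DNA damage repair defect) treated with test compounds.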

[8] = NCI Yeast Anticancer Drug Screen. Data for the sgs1 mgt1 strain (AID 161);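 also: 0% = growth of cultures given vehicle only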; details: S. cerevisiae sgs1 mgt1 strain, stronger effect = higher value
Method in brief: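 Compounds are added to genetically altered yeast, and growth is compared with cultures given vehicle alone to give percent inhibition.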

[9] = NCI Yeast Anticancer Drug Screen. Data for the CLN2oe strain (AID 163);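 also: 0% = growth of vehicle-only control cultures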; details: S. cerevisiae CLN2oe strain, stronger effect = higher value
Method in brief: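 Compound-treated yeast; growth vs vehicle ctrl = % inhibition. Genetically altered strain (cell-cycle control).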

[10] = NCI Yeast Anticancer Drug Screen. Data for the cln2 rad14 strain (AID 165);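 also: 0% = growth equal to vehicle treated cultures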; details: S. cerevisiae cln2 rad14 strain, stronger effect = higher value
Method in brief: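 Growth inhibition, relative to vehicle-treated controls, is the read-out. The test organism is a yeast strain with defined genetic alterations, cln2 rad14.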

[11] = NCI Yeast Anticancer Drug Screen. Data for the wt2 strain (AID 169);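 also: 0% = growth of vehicle-treated yeast cultures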; details: S. cerevisiae wt2 strain growth inhibition, stronger effect = higher value
Method in brief: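 Compound exposure of yeast; growth compared with vehicle controls; inhibition reported.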

[12] = NCI Yeast Anticancer Drug Screen. Data for the mlh1 strain (AID 171);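 also: 0% = growth of vehicle-treated control cultures of the same strain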; details: S. cerevisiae mlh1 strain growth inhibition, stronger effect = higher value
Method in brief: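 Compounds are applied to a genetically altered yeast strain, and its growth is compared with that of vehicle-treated cultures to give percent inhibition.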

[13] = NCI Yeast Anticancer Drug Screen. Data for the mlh1 rad18 strain (AID 175); details: S. cerevisiae mlh1 rad18 strain growth inhibition, stronger effect = higher value
Method in brief: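 Cells of a genetically altered yeast strain, deficient in DNA damage repair, were treated with compound. Their growth was then compared with that of vehicle-treated cultures to give inhibition.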

[14] = NCI Yeast Anticancer Drug Screen. Data for the rad18 strain (AID 177); details: S. cerevisiae rad18 mutant growth inhibition, stronger effect = higher value
Method in brief: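 Compounds are applied to a repair-deficient yeast strain, and growth is compared with that of vehicle-treated cultures to give percent inhibition.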

[15] = at 5.0 µM (retest, dose inferred, filed as 0.5)
[16] = at 50.0 µM (retest, dose inferred, filed as 5.0)

Measured: growth inhibition

OC(/C=C/c1ccccc1)(Cc1cc(-c2ccccc2)n[nH]1)c1ccccc1 (stereo not given)
inactive: [1]; at 1.2 µM 14% | [1]; at 3.7 µM 14% | [1]; at 11.0 µM 11% | [1]; at 33.0 µM 14% | [1]; at 100.0 µM 9% | [2]; at 1.2 µM 9% | [2]; at 3.7 µM 5% | [2]; at 11.0 µM 7% | [2]; at 33.0 µM 8% | [2]; at 100.0 µM 9% | [3]; at 1.2 µM 12% | [3]; at 3.7 µM 11% | [3]; at 11.0 µM 14% | [3]; at 33.0 µM 13% | [3]; at 100.0 µM 13% | [4]; at 1.2 µM 9% | [4]; at 3.7 µM 12% | [4]; at 11.0 µM 10% | [4]; at 33.0 µM 12% | [4]; at 100.0 µM 13% | [5]; at 1.2 µM 8% | [5]; at 3.7 µM 7% | [5]; [15] -3% | [5]; at 11.0 µM 4% | [5]; at 33.0 µM 11% | [5]; at 100.0 µM 8% | [6]; at 1.2 µM 9% | [6]; at 3.7 µM 11% | [6]; [15] 1% | [6]; at 11.0 µM 12% | [6]; at 33.0 µM 13% | [6]; at 100.0 µM 12% | [7]; at 1.2 µM 15% | [7]; at 3.7 µM 15% | [7]; at 11.0 µM 13% | [7]; at 33.0 µM 17% | [7]; at 100.0 µM 16% | [8]; [15] 17% | [9]; at 1.2 µM 23% | [9]; at 3.7 µM 24% | [9]; at 11.0 µM 24% | [9]; at 33.0 µM 26% | [9]; at 100.0 µM 24% | [10]; [15] -19% | [11]; at 1.2 µM -11% | [11]; at 3.7 µM -8% | [11]; at 11.0 µM -15% | [11]; at 33.0 µM -8% | [11]; at 100.0 µM -14% | [12]; at 1.2 µM 10% | [12]; at 3.7 µM 12% | [12]; at 11.0 µM 12% | [12]; at 33.0 µM 13% | [12]; at 100.0 µM 14% | [13]; [15] 18% | [14]; at 1.2 µM 12% | [14]; at 3.7 µM 12% | [14]; at 11.0 µM 11% | [14]; at 33.0 µM 15% | [14]; at 100.0 µM 24%
active: [5]; [16] 97% | [5]; at 50.0 µM 98.6% | [6]; [16] 97% | [6]; at 50.0 µM 99.1% | [8]; [16] 97% | [8]; at 50.0 µM 97.8% | [10]; [16] 94% | [10]; at 50.0 µM 98.3% | [13]; [16] 97% | [13]; at 50.0 µM 98.7%
